Active and inactive are the calls of the source.
What was measured:
[1] = compound effects on lung adenocarcinoma cell viability – A549, calcein-AM fluorescence, 48 h, basal, profiling panel (AID 1162); details: higher = more signal
[2] = compound effects on differentiated 3T3-L1 adipocyte viability – cell-based, 3T3-L1 adipocytes, calcein-AM fluorescence, 48 h, basal, profiling panel (AID 1163); details: 3T3-L1 adipocytes viability, higher = more signal
[3] = compound effects on hepatocellular carcinoma cell viability – HepG2, calcein-AM fluorescence, 48 h, basal, profiling panel (AID 1164); details: higher = more signal
[4] = compound effects on multiple myeloma cell viability – MM1S, calcein-AM fluorescence, 48 h, basal, profiling panel (AID 1165); details: higher = more signal;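 also: viability of MM1S multiple myeloma cells under basal unstimulated conditions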
[5] = calcein-AM signal in unstimulated myeloma cells – cell-based, calcein-AM fluorescence, 48 h, PK04 Diversity Set, profiling panel (AID 1166); details: RPMI8226 myeloma viability, higher = more signal;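 also: cells grown under basal conditions without added stimulus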
[6] = JC-1 mitochondrial signal, unstimulated HepG2 cells – cell-based, JC-1 fluorescence, 24 h, 100 nL compound, profiling panel (AID 1167); details: HepG2 mitochondrial potential, higher = more signal
[7] = JC-1 mitochondrial signal, unstimulated adipocytes – cell-based, JC-1 fluorescence, 3T3-L1 adipocytes, 24 h, 100 nL compound, profiling panel (AID 1168); details: JC-1 mitochondrial fluorescence, higher = more signal, called active from +8 up or from −8 down
[8] = JC-1 mitochondrial signal, unstimulated myeloma cells – cell-based, JC-1 fluorescence, RPMI8226, 24 h, 100 nL compound, profiling panel (AID 1169); details: JC-1 mitochondrial potential fluorescence, higher = more signal
[9] = JC-1 mitochondrial signal, unstimulated MM1S myeloma – cell-based, JC-1 fluorescence, 24 h, 100 nL compound, profiling panel (AID 1170); details: MM1S mitochondrial potential, higher = more signal
[10] = resazurin metabolic signal in A549 cells – cell-based, resazurin fluorescence, 24 h, PK04 Diversity Set, profiling panel (AID 1171); details: A549 viability, higher = more signal, called active from +8 up or from −8 down
Also: test concentration not given here.

SMILES | z-score [1] | z-score [2] | z-score [3] | z-score [4] | z-score [5] | z-score [6] | z-score [7] | z-score [8] | z-score [9] | z-score [10]
[N-]=[N+]=NCc1ccccc1C[C@@]1(C(=O)NCC(O)CO)N=C(c2ccc(OCCCO)cc2)O[C@@H]1c1ccccc1N=[N+]=[N-] (stereo not given in full) | -2.46 | 0.223 | -1.75 | -2.92 | -3.45 | -0.158 | -0.731 (inactive) | -1.19 | -0.999 | -3.5 (inactive)
Cc1ccc(C(C)CC(O)C2C=CC3C(=O)N(c4ccccc4)C(=O)C3N2Nc2ccc([N+](=O)[O-])cc2)o1 (stereo not given) | -0.483 | 0.0852 | 0.268 | -0.0308 | -0.259 | -0.414 | -2.12 (inactive) | -0.0508 | -1.54 | 0.35 (inactive)
O=C1c2ccccc2[C@@]2(Cc3ccccc3N(CC(F)(F)F)C2=O)[C@H](c2ccc(CO)cc2)N1Cc1ccccc1Cl | 0.609 | 0.889 | -0.0395 | -0.354 | -0.936 | -0.0535 | -0.483 (inactive) | -0.131 | 0.165 | -0.142 (inactive)
CC(=O)NCCCC[C@@H]1NC(=O)[C@@H]2C[C@H](C(=O)NCCCCCCNC(=O)CS)[C@H](c3cccc(OCCO)c3)N2C1=O | 0.0596 | -0.834 | 0.282 | 0.211 | 0.132 | -0.387 | 0.0104 (inactive) | -0.811 | -0.333 | -0.435 (inactive)
COC(=O)[C@@]1(Cc2ccc(OC)cc2)[C@H]2c3cc(C(=O)N4CCCC4)n(Cc4ccsc4Br)c3C[C@H]2CN1C(=O)c1ccccc1 | -1.92 | -0.793 | -0.119 | -3.3 | -4.43 | 0.321 | -1.05 (inactive) | -0.822 | -2.91 | -2.75 (inactive)
COc1ccc([Si](C)(C)[C@@H]2[C@@H](CCO)O[C@]3(C(=O)N(Cc4ccc(N5C(=O)COc6ccccc65)cc4)c4ccccc43)[C@H]2C)cc1 | -1.54 | -0.0973 | -3.87 | -2.41 | -3.72 | -0.917 | -0.189 (inactive) | -0.923 | -1.53 | -2.38 (inactive)
O=C1C2C=CC(C(O)c3ccc(F)cc3)N(Nc3ccccc3F)C2C(=O)N1c1ccccc1 (stereo not given) | -1.39 | -1.1 | -1.47 | -0.389 | -0.233 | -1.73 | -1.08 (inactive) | -0.143 | 0.396 | 0.0853 (inactive)
CN(C)C(=O)[C@@]1(Cc2ccccc2)N=C(c2ccc(OCCCO)cc2)O[C@H]1c1ccccc1N=[N+]=[N-] | -1.45 | 1.22 | -1.84 | -2.53 | -3.91 | 1.48 | 1.17 (inactive) | -0.981 | -2.53 | -1.63 (inactive)
CC1CC/C=C\[C@H]2OC34C=CCN(c5ccc(Cl)cc5)C(=O)[C@H]3N(CCO)C(=O)[C@]4(C)C2C(=O)O1 (stereo not given in full) | -0.562 | 0.594 | 0.107 | 0.246 | 0.0105 | -0.472 | -0.54 (inactive) | 0.27 | 2.04 | -0.428 (inactive)
COC(=O)c1c(CC[C@@H](CO)NC(=O)N[C@@H](C)Cn2cc(C3(O)CCCCC3)nn2)oc(C(C)=O)c1C(=O)OC | 0.0154 | 0.93 | -0.0256 | 0.0508 | -1.82 | -0.637 | 1.17 (inactive) | -0.44 | 0.414 | -1.04 (inactive)
CC(CO)N1C(=O)[C@@H]2C3C(=O)OCCC/C=C\[C@H]3OC23C=CCN(c2ccc4ccccc4c2)C(=O)[C@@H]13 (stereo not given in full) | 0.149 | -0.0935 | 1.14 | 1.74 | 0.931 | 0.811 | -0.373 (inactive) | -0.713 | -0.832 | 0.315 (inactive)
O=C1NC(=O)C2C1C=CC(C(O)Cc1ccccc1)N2Nc1ccc(Cl)cc1Cl (stereo not given) | 0.447 | -0.0852 | -1.57 | -0.988 | -0.388 | -1.73 | -0.00872 (inactive) | -0.371 | -0.375 | -0.519 (inactive)
COCCOC(=O)N1C(=O)[C@@]2(c3cc(C#CCCO)ccc31)[C@H](C(=O)N1CCN(c3ncccn3)CC1)[C@H]1C(=O)O[C@H](c3ccccc3)[C@H](c3ccccc3)N1[C@@H]2c1ccccc1OCCO | 0.703 | 0.701 | -0.51 | 0.135 | -0.192 | 0.107 | 0.675 (inactive) | -0.324 | -1.15 | 1.79 (inactive)
COC(=O)[C@@]1(Cc2ccccc2)[C@H]2c3cc(C(=O)N4CCCC4)n(CC4CC4)c3C[C@H]2CN1C(=O)c1ccccc1 | -1.46 | 0.643 | -0.303 | -0.39 | -2.15 | 1.51 | -1.77 (inactive) | -0.516 | -0.569 | -1.51 (inactive)
CN(C)C(=O)[C@@]1(Cc2ccccc2CN=[N+]=[N-])N=C(c2ccc(OCCCO)cc2)O[C@H]1c1ccccc1 | -0.62 | -0.476 | -1.18 | -3.03 | -3.94 | -0.807 | -0.215 (inactive) | -0.988 | -2.52 | -0.325 (inactive)
COCCOC(=O)N1C(=O)[C@@]2(c3cc(C#CCCO)ccc31)[C@H](C(=O)Nc1nc3ccccc3s1)[C@H]1C(=O)O[C@H](c3ccccc3)[C@H](c3ccccc3)N1[C@@H]2c1ccc(OCCO)cc1 | -0.324 | -0.0713 | 0.555 | -0.315 | -0.234 | -3.53 | 0.823 (inactive) | -0.371 | -1.41 | 1.24 (inactive)
[N-]=[N+]=Nc1ccccc1C[C@]1(C(N)=O)N=C(c2ccc(OCCCO)cc2)O[C@H]1c1ccccc1 | 0.0914 | 0.124 | -0.0857 | -1.9 | -0.495 | -0.543 | -0.387 (inactive) | -0.265 | -0.0874 | 0.453 (inactive)
O=C1NCC(=O)N2[C@@H]1C[C@@H](C(=O)O)[C@H]2c1cccc(OCCO)c1 | 0.278 | -0.856 | 0.662 | 0.301 | 0.362 | 2.32 | -0.16 (inactive) | 0.529 | -0.514 | -0.229 (inactive)
O=C1c2ccccc2[C@](Cc2ccccc2I)(C(=O)NC2CC2)[C@H](c2ccc(CO)cc2)N1Cc1ccccc1 | 0.465 | -0.241 | -0.236 | -0.349 | -0.253 | 0.478 | 0.174 (inactive) | -0.679 | 0.00466 | 1.47 (inactive)
CCCCCN1CC=CC23O[C@@H]4/C=C\CCCOC(=O)C4[C@H]2C(=O)N(C(CO)C(C)C)[C@@H]3C1=O (stereo not given in full) | -0.436 | 0.737 | -1.05 | 0.693 | 0.108 | -0.335 | -0.0791 (inactive) | 0.0204 | -0.407 | 0.534 (inactive)
C=C(C)C1C(=C)CN([C@H](CO)c2ccccc2)C1=O (stereo not given in full) | -0.488 | 0.783 | -0.764 | 0.0188 | -2.01 | -0.113 | 0.113 (inactive) | -0.175 | -0.761 | 1.02 (inactive)
CC(C)N1C(=O)c2ccccc2[C@](C)(C(=O)NCc2ccccc2)[C@@H]1c1ccc(CO)cc1 | 0.82 | 0.48 | -0.699 | -0.656 | -0.0073 | -0.265 | -0.426 (inactive) | -0.833 | -0.472 | -0.0838 (inactive)
N#Cc1ccc(NN2C(C(O)c3c(F)cccc3Cl)C=CC3C(=O)N(c4ccccc4)C(=O)C32)cc1 (stereo not given) | 0.212 | -0.684 | 0.0972 | -0.0928 | -0.91 | -1.41 | -1.82 (inactive) | -0.275 | -0.0893 | -0.0273 (inactive)
COc1cc2c(cc1OC)CN(C(=O)[C@H]1[C@@H]3C(=O)O[C@@H](c4ccccc4)[C@@H](c4ccccc4)N3[C@@H](c3ccc(O)cc3)[C@]13C(=O)Nc1ccc(C#CCNC(N)=O)cc13)CC2 | -0.697 | 0.448 | 0.148 | 0.703 | 0.168 | -1.31 | 0.635 (inactive) | 0.22 | -0.222 | -0.0437 (inactive)
CN(C)CCCNC(=O)[C@@]1(c2ccc([N+](=O)[O-])cc2)CC(=O)N(C2CCCCC2)[C@@H]1c1ccc(CO)cc1 | 0.259 | -0.272 | 0.23 | -0.432 | -1.43 | 0.259 | 0.255 (inactive) | 0.956 | -0.435 | 0.497 (inactive)
COc1ccc([C@H]2C[C@H]3C(Br)=C[C@@H]2C(=O)[C@]32CO2)cc1 | 0.321 | 0.0531 | -0.193 | -2.75 | -1.55 | -0.262 | 0.558 (inactive) | -0.556 | -0.914 | 0.217 (inactive)
COCC(=C=CC[C@H](O)c1ccccc1OCCO)C[C@H](O)c1cc(Cl)cc(Cl)c1O | -2.79 | -4.68 | -2.64 | -2.93 | -3.02 | -0.775 | 1.66 (inactive) | -0.57 | -1.88 | -3.06 (inactive)
COCCCNC(=O)[C@@]1(Cc2ccccc2N=[N+]=[N-])N=C(c2ccc(OCCCO)cc2)O[C@H]1c1ccccc1N=[N+]=[N-] | -1.84 | 0.954 | -1.37 | -1.88 | -3.69 | 1.77 | 0.221 (inactive) | -1.22 | -2.03 | -1.76 (inactive)
CCCC=C(CCC)[C@@H](NC(=O)Oc1ccc(F)cc1)c1ccc(C(=O)OC)cc1 | -1.33 | -0.609 | 0.0049 | -1.43 | -2.42 | 6.8 | 0.261 (inactive) | -0.754 | -1.44 | 0.717 (inactive)
Cc1ccc(S[C@]2(C(=O)NCC(F)(F)F)CC(=O)N(C(C)C)[C@@H]2c2ccc(CO)cc2I)cc1 | 0.553 | 0.837 | -0.0366 | -2.2 | -2.73 | 0.409 | -0.374 (inactive) | -0.815 | -1.12 | 0.683 (inactive)

Reference: PubChem BioAssay
